Screens: PubChem, National Center for Advancing Translational Sciences (NCATS)
HT1080-NT tox – kills 2HG-producing HT-1080-NT fibrosarcoma cells | HT-1080-NT fibrosarcoma viability, CellTiter-Glo ATP luminescence, 48 h | Potency, µM (series often up to 46.1 µM), without a hit: top-dose activity, negative = less viability, hits mostly cytotoxic | 360,000 compounds, 1.6% hits | AID 686970;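 further: NT is the 2HG producing partner of a matched IDH1 knockdown line; potency means the concentration at half of the fitted maximal effect; 0% = DMSO-treated cells and -100% = media-only wells without cells; nearly all actives have a fitted effect of over 55% in size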
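Compounds were tested in concentration-response format on HT-1080-NT cells for 48 hours at 37 degrees C. Cell viability came from CellTiter-Glo luminescence; curves were classified by r2, response magnitude and activity.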
IL-1B inflam inh – inflammasome signaling inhibition, IL-1 beta readout | 360,000 compounds, 4.7% hits | THP-1 LPS/ATP IL-1B secretion, AlphaLISA, 16 h; hits give low values | activity change, % at 57.5 µM; in the data active means activity change below about -50%; inconclusive means mostly about -30% to -49%
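THP-1 cells pretreated 1 hr with compounds (up to 57.5 uM final), then stimulated with LPS (250 ng/mL final) plus ATP (1.25 mM final); secreted IL-1B measured by AlphaLISA after 16 hr, decreased signal indicating inhibition.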
HT1080 IDH1KD tx – HT-1080 IDH1 knockdown cell toxicity (counter line); 360,000 compounds, 2% hits; Potency, µM (top dose mostly 46.1 µM), inactives show top-dose activity, negative = toxicity, hits mostly cytotoxic; HT-1080 IDH1 knockdown viability, ATP luminescence, 48 h;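 further: potency means the concentration at half of the fitted maximal effect; 0% = DMSO wells and -100% = cell-free medium wells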
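Assay cells: HT-1080 with IDH1 knockdown, 750 per well, RPMI/5% FBS. Exposure: 48 h at 37 °C following 2 h pre-incubation. Read: CellTiter-Glo luminescence; fitted concentration-response, curve class assigned.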
TDP1 cell CPT – growth inhibition of DT40 Tdp1-/-;hTDP1 cells with camptothecin (screen for TDP1 inhibitors) | Potency, µM (series often up to 46.2 µM), without a hit: at the highest dose activity change, negative = growth inhibition, usual class: inhibitors | chicken DT40 Tdp1-/-;hTDP1 cells + 20 nM CPT, ATP luminescence, 48 h | AID 686979 | 420,000 compounds, 12% hits; further: potency means the concentration at half of the fitted maximal effect; nearly all actives have a fitted effect of over 55% in size
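Cell growth measured by CellTiter-Glo luminescence after a minimum 48 h, 37 C compound exposure with 20 nM CPT in Tdp1-knockout DT40 cells stably expressing hTDP1, seeded 400/well; qHTS titration format.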
12-LOX inh – inhibitors of human 12S-lipoxygenase ALOX12. purified 12hLO, xylenol orange hydroperoxide absorbance. 580,000 compounds, 1.1% hits. Potency, µM (doses to about 108 µM), for inactives: at the highest dose activity change, negative = inhibition, most hits filed as inhibitors. P18054; further: potency means the concentration at half of the fitted maximal effect
Target sequence (P18054 whole entry, looked up): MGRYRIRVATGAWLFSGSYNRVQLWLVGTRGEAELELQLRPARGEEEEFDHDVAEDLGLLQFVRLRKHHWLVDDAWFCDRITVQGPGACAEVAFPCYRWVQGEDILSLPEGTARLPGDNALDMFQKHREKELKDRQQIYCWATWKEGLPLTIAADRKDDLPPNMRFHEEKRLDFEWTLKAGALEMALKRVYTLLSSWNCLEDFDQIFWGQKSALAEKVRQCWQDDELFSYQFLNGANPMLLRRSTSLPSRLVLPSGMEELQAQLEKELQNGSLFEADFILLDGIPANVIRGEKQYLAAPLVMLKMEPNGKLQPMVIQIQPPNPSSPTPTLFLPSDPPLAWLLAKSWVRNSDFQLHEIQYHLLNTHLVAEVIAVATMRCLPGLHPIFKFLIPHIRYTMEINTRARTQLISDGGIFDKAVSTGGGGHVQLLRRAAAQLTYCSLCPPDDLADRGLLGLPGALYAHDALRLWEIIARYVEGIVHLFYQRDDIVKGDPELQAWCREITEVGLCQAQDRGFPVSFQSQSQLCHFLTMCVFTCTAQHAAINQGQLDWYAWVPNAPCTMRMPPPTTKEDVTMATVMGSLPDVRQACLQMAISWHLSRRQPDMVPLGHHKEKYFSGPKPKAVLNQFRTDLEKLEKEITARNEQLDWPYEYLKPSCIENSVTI
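Purified human 12hLO (150 nM final) in 25 mM Hepes, 0.01% Triton X-100, pH 7.0 was preincubated 15 min at room temperature with compound. Then 40 uM arachidonic acid was added, 30 min. Hydroperoxide was read by Fe-XO absorbance ratio 573/405 nm.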
DT40 TDP1 no CPT – qHTS for Inhibitors of human tyrosyl-DNA phosphodiesterase 1 (TDP1): qHTS in cells in absence of CPT. 420,000 compounds, 15% hits. Potency, µM (highest dose often 46.2 µM), without a hit: at the top dose activity change, negative = growth inhibition, usual class: inhibitors. DT40 Tdp1-/- hTDP1 cells, no CPT, ATP luminescence, 48 h; further: potency means the concentration at half of the fitted maximal effect; nearly all actives have a fitted effect of over 55% in size
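Growth kinetics read by CellTiter-Glo luminescence after ≥48 hr at 37 °C. Cells: DT40 Tdp1-/- stably carrying human TDP1, 400 per well, compound exposure in the absence of CPT (DMSO vehicle).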
Active calls of the source: *; u = inconclusive; x = no result given; [ ] = another dose, or the depositor's remark. The entries come from a sample that favours hits as a whole. Unless noted, the call rests on the fitted dose curve; in most records, active means well fitted curve in the direction sought with a large enough effect; inconclusive means small, poorly fitted or top-dose-only effect, or another doubt; inactive means no such curve, though single readings can be large; an effect the other way counts as inactive or inconclusive. Unless noted, on the % scale 0 is the no-effect control and ±100 the full control effect.

SMILES	HT1080-NT tox	IL-1B inflam inh	HT1080 IDH1KD tx	TDP1 cell CPT	12-LOX inh	DT40 TDP1 no CPT
O=C(Nc1cc(Cl)ccc1-n1cncn1)c1ccc([N+](=O)[O-])o1	-22%	-65*	-22%	7.3µM*	-3%	10µM*
Cc1ccc(S(=O)(=O)N2CCN(C(=O)c3cc(S(=O)(=O)N(C)C)ccc3N3CCCC3)CC2)cc1	2%	-16	5%	-12%	-3%	-29%
Cc1ccc(Nc2c(-c3ccc(C)cc3)nc3ccc(C)cn23)cc1	x	x	x	u	-25%	u
CC(C)(C)c1cc(NC(=O)Nc2ccccc2)no1	8%	-54*	3%	u	-5%	-24%
CCOC(=O)c1c(NC(=O)c2ccc(S(=O)(=O)N3CCC(C)CC3)cc2)sc2c1CCN(CC)C2	x	x	x	13µM*	u	21µM*
COc1ccc(-c2nnc3ccc(SCC(=O)N4CCCC4)nn23)cc1	11%	-19	3%	u	u	u
CCCOc1ccc(CSCCNC(=S)Nc2ccccc2)cc1	-8%	18	-24%	26µM*	u	23µM*
Cc1c(CCO)c(=O)oc2n[nH]c(-c3ccccc3)c12	-2%	-61*	-4%	-15%	-5%	-30%
Cc1ccc(-c2c[n+](Cc3cccc(Cl)c3)c3n2CCC3)cc1	u	-81*	u	0.92µM*	u	0.52µM*
Cc1nc(Nc2ccccc2)[nH]c(=O)c1CCC(C)C	9%	23	8%	7.3µM*	-18%	u
COc1ccc(NC(=O)COc2ccc(N(C)S(=O)(=O)c3ccc(C)cc3)cc2)cc1	-12%	u	-7%	u	4%	u
Cc1nn(Cc2ccc(Cl)cc2)c(C)c1NC(=O)c1cc(-c2ccc3c(c2)OCO3)on1	x	-24	x	23µM*	-12%	15µM*
C/C=C/c1ccc(OCCCNCC(C)O)c(OC)c1 (stereo unspecified)	-20%	-10	-15%	u	0%	u
CCOC(=O)Cc1ccc(Nc2nc3cc(-c4ccccc4C)sc3c(=O)n2C)cc1	u	u	u	u	-5%	u
Cc1ccc(NC(=O)c2cc(S(=O)(=O)Nc3ccc(C)cc3)cs2)cc1	-6%	-78*	-17%	23µM*	u	23µM*
Cc1cccc(N2CCN(CCCNc3ncnc4onc(-c5ccc(Cl)cc5)c34)CC2C)c1 (stereo unspecified)	x	x	x	u	7%	21µM*
CCC1=C(C(=O)OC)C(c2cccc(C)c2)N2C(CC(=O)Nc3ccc(OC)cc3)=CSC2=N1 (stereo unspecified)	x	x	x	x	-9%	x
COC(=O)C1CCN(Cc2cc(=O)oc3cc(C)c(C)cc23)CC1	x	x	x	x	-4%	x
C=CCC1(CC=C)CCCN1C(=O)C1CCC(=O)N(Cc2ccc(Cl)cc2)C1 (stereo unspecified)	u	8	-1%	10µM*	u	8.2µM*
O=C(Nc1cccc(CN2CCOCC2)c1)/C(=C/c1ccccc1)c1ccccc1	x	x	x	x	-20%	x
Cc1ccc(Cl)cc1NC(=O)CSc1nc2c(c(=O)[nH]1)CN(Cc1ccccc1)CC2	x	x	x	-16%	-3%	u
COc1ccc2c(c1)O[C@@H](c1cccc(C(F)(F)F)c1)[C@H](OC(=O)Nc1ccc(OC(F)F)cc1)C2=O	0%	-21	-5%	u	x	21µM*
Cc1ccc(-c2cc(C(F)F)n3ncc(C(=O)NN4CCCCC4)c3n2)cc1	23%	3	3%	21µM*	-3%	23µM*
CCOC(=O)c1c(NC(=O)CSc2cn(CCNC(=O)c3ccccc3OC)c3ccccc23)sc2c1CCCC2	x	x	x	u	0%	23µM*
Cn1c(N)c(C(=O)COC(=O)c2cc(C(F)(F)F)nc3ccccc23)c(=O)n(Cc2ccccc2)c1=O	-3%	11	2%	23µM*	x	u
O=C(c1cc2ccccc2oc1=O)N(Cc1ccc2c(c1)OCO2)Cc1ccco1	-11%	-10	9%	u	0%	9.2µM*
